An excerpt weighted towards active compounds, which were near 11% of everything screened.
NIH3T3 tox = Cytotoxic Profiling in NIH 3T3 Cell Line of Diverse Libraries Using Quantitative High-Throughput Screening; NIH 3T3 viability, CellTiter-Glo ATP luminescence, 48-72 h; Potency, µM (highest dose often 96.7 µM), inactives show top-dose activity change, negative = cytotoxicity, usual class: inhibitors; actives 4.3% (n = 94,000); AID 1345082, 2018; note: % is set by controls: 0 for no effect and ±100 for the full control effect; nearly all actives have a fitted effect of over 55% in size
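Cytotoxicity is measured as loss of cellular ATP: NIH 3T3 cells (400/well) are exposed to compound for 48 or 72 hr at 37 °C, then CellTiter-Glo luminescence is imaged after 10 min at room temperature.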
HEK293 tox = Cytotoxic Profiling in HEK 293 Cell Line of Diverse Libraries Using Quantitative High-Throughput Screening | actives 6.6% (n = 94,000) | HEK 293 viability, ATP luminescence (CellTiter-Glo), 48-72 h | Potency, µM (series often up to 115 µM), for the others: at the highest dose activity change, negative = cytotoxicity, hits mostly inhibitors; note: % is set by controls: 0 for no effect and ±100 for the full control effect; nearly all actives have a fitted effect of over 60% in size
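Pintool-delivered compounds were incubated with HEK 293 cells (250 cells/well) at 37 degree Celsius for 48 or 72 hr. ATP-dependent luminescence (CellTiter-Glo) then reported remaining viable cells.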
Luciferase inh = Firefly luciferase inhibition profiling of diverse chemical library using quantitative high-throughput screening. Luciferin 4-monooxygenase (Photinus pyralis), P08659. purified P. pyralis luciferase, luminescence, biochemical. Potency, µM (series often up to 115 µM), actives largely listed as inhibitors. actives 2.5% (n = 76,000). AID 1347043, 2019; note: % is set by controls: 0 for no effect and ±100 for the full control effect; nearly all actives have a fitted effect of over 65% in size
Target sequence (P08659 whole entry, looked up): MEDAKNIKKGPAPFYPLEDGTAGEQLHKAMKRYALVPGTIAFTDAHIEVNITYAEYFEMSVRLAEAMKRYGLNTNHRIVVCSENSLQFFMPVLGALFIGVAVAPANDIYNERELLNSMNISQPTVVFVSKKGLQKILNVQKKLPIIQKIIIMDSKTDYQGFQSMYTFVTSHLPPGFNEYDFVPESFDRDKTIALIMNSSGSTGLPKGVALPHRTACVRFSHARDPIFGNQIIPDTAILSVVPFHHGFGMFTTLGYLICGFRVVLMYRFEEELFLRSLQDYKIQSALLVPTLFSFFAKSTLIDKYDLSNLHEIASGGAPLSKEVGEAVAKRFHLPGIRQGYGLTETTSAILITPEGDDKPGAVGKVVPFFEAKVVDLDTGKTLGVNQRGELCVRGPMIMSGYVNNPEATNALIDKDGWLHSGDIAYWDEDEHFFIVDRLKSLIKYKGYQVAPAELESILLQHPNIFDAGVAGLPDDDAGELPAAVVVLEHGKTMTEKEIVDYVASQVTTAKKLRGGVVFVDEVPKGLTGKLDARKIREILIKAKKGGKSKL
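Purified 10nM P. pyralis luciferase with 10uM D-luciferin and 10uM ATP in 50mM Tris acetate pH 7.5, 10mM Mg acetate, 0.01% Tween-20, 0.05% BSA. qHTS titration; luminescence read by CCD imager.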
hNpr1 antagonist = Natriuretic polypeptide receptor (hNpr1) antagonism - Primary qHTS; Atrial natriuretic peptide receptor 1 (Homo sapiens), P16066; HEK293 hNpr1 GloSensor cGMP, ANP-stimulated luminescence; Potency, µM (series often up to 46.3 µM), for the others: at the top dose activity change, negative = inhibition, hits mostly inhibitors; actives 1.6% (n = 76,000); calls by dose curve; note: % is set by controls: 0 for no effect and ±100 for the full control effect; nearly all actives have a fitted effect of over 60% in size
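Compound pre-incubated 30 min at room temperature on GloSensor-loaded HEK293 cells stably carrying hNpr1 and the pGS-40F cGMP biosensor. Stimulation uses hNppA at 0.1 nM final; luminescence is taken at baseline and 20 min post-agonist.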
Npr1 antag conf = Natriuretic polypeptide receptor (hNpr1) antagonism - Confirmation; HEK293 hNpr1 cGMP GloSensor luminescence, ANP-stimulated; Potency, µM (titrated, usually from 57.6 µM), inactives show at the top dose activity change, negative = inhibition, most hits filed as inhibitors; shares compounds with hNpr1 antagonist; AID 1347044, 2019; actives 76% (n = 1,400); calls by dose curve; note: nearly all actives have a fitted effect of over 70% in size
NPR2 antag = Natriuretic polypeptide receptor (hNpr2) antagonism - Subtype selectivity assay; HEK293 hNpr2 GloSensor cGMP luminescence, CNP-stimulated; shares compounds with hNpr1 antagonist; Potency, µM (series often up to 57.6 µM), for inactives: top-dose activity change, negative = inhibition, hits mostly inhibitors; actives 67% (n = 1,400); calls by dose curve; note: nearly all actives have a fitted effect of over 70% in size
FLuc counter = Natriuretic polypeptide receptor (hNpr1) antagonism - Confirmation firefly luciferase (FLuc) inhibition counterscreen; AID 1347047, 2019; Potency, µM (titrated, usually from 57.6 µM), inactives show at the highest dose activity change, negative = inhibition, actives largely listed as inhibitors; shares compounds with hNpr1 antagonist; actives 0.7% (n = 1,400); purified FLuc enzyme, luminescence, Km substrate; note: series mostly up to about 58 µM; 0% is about no effect
GloSensor ctrl = Natriuretic polypeptide receptor (hNpr1) antagonism - Counterscreen GloSensor control cell line | shares compounds with hNpr1 antagonist | HEK293 GloSensor cGMP, SNP-stimulated, luminescence | actives 69% (n = 1,400) | Potency, µM (highest dose often 57.6 µM), without a hit: at the top dose activity change, negative = inhibition, hits mostly inhibitors; calls by dose curve; note: % is set by controls: 0 for no effect and ±100 for the full control effect; nearly all actives have a fitted effect of over 70% in size
* hit, by the source's call; i = inactive; ? = inconclusive; . = no result given; [ ] = another dose, or the depositor's remark. Unless noted, calls come from the whole dose curve; as a rule, active = well fitted curve in the direction sought with a large enough effect; inconclusive = small, poorly fitted or top-dose-only effect, or another doubt; inactive = no such curve, though single readings can be large; an effect the other way counts as inactive or inconclusive. Potency is the fitted concentration of half-maximal effect.

SMILES	NIH3T3 tox	HEK293 tox	Luciferase inh	hNpr1 antagonist	Npr1 antag conf	NPR2 antag	FLuc counter	GloSensor ctrl
CC1=C[C@@H](CNCc2ccc(C#N)cc2)[C@H](C(C)C)C[C@H]1Cc1nnc(C(C)(C)C)o1	?	?	i	-22%[70.6 µM]	.	.	.	.
CN(C)c1ccc(C(=O)NCC2CCN(c3cc(-c4ccc(Cl)cc4)[nH]n3)CC2)cc1	?	?	i	?	?	?	-30%	?
O=C1CCC2(CCN1Cc1ccccc1)CCN(S(=O)(=O)c1cccs1)CC2	?	?	i	?	?	-28%	0%	?
COc1cccc(S(=O)(=O)N2CCC3(CC2)CC(N(C)Cc2ccccc2)CCO3)c1 (centres undefined)	?	?	i	?	?	?	3%	?
Cc1noc(C)c1COc1ccc(C(=O)N[C@@H]2CN(C(=O)Nc3cccc(C(F)(F)F)c3)CCC[C@H]2O)cc1	?	?	i	-5%	.	.	.	.
COCCNC(=O)CCc1c(C)nn(-c2ccccc2)c1Oc1ccc(F)cc1F	-21%	?	i	-11%	.	.	.	.
O=C(O)c1ccc(-c2ccc(C(F)(F)F)cc2)cc1	-18%[138 µM]	-4%[172 µM]	.	.	.	.	.	.
Cc1nc(N2CCC(N[C@H]3Cc4ccccc4[C@@H]3N)CC2)c2ccsc2n1	-14%	?	i	-1%	.	.	.	.
CN(Cc1ccc(N2CCNC2=O)cc1)CC1CCCN(CCc2ccc(F)cc2)C1 (centres undefined)	?	?	i	4%	.	.	.	.
Cc1cc(CNC(=O)c2cc(C(C)C)nn2C)c2[nH]c(C)c(C)c2c1	?	40µM*	i	7.1µM*	6.9µM*	6.9µM*	-2%	4.8µM*
CCN1CCN(C(=O)C2CCc3nc(N4CCN(C(=O)C5CCC5)CC4)sc3C2)CC1 (centres undefined)	5%	-13%	i	-2%	.	.	.	.
O=C(NC1CCN(Cc2ccc(-c3ccsc3)cc2)C1)c1ccc(C(F)(F)F)cc1 (centres undefined)	-29%	-30%	.	.	.	.	.	.
CN(C)c1ccc(CN[C@H]2CO[C@H]3[C@@H]2OC[C@H]3OC(=O)Nc2ccc(Oc3ccccc3)cc2)cc1	?	?	i	?	?	?	-13%	22µM*
Cn1nc(C(=O)NCC(=O)N2CCCCCNC(=O)CC2c2ccccc2)c2ccccc21 (centres undefined)	i	i	i	3%	.	.	.	.
Cc1ccc(C(=O)N2CCC3(CC2)CC(=O)Nc2ccccc2O3)cc1	-18%	?	.	.	24µM*	24µM*	1%	15µM*
O=S(=O)(c1ccccc1)N1CCCC(c2nc(CCOCC3CCCC3)no2)C1 (centres undefined)	-26%	?	i	-22%	?	?	0%	?
CC1=NS(=O)(=O)N(C)C=C1C(=O)OCc1nc(-c2ccccc2)no1	-24%	?	i	-9%	.	.	.	.
O=C(CNC(=O)c1cccc(-c2ccsc2)c1)NCC1CC1	-12%[138 µM]	?	.	.	.	.	.	.
COc1cccc(CC(=O)N2CC(Oc3ccc(-c4noc(-c5ccncc5)n4)cc3)C2)c1	?	13µM*	i	7.9µM*	3.1µM*	4.3µM*	-21%	3.4µM*
CN(CCCNC(=O)CCC[C@H]1NC[C@@H]2C[C@H]1CN(Cc1ccccc1)C2)C1CCCCC1	2%	1%	i	-3%	.	.	.	.
CN(Cc1cccc(C(F)(F)F)c1)C(=O)c1cccc(C(F)(F)F)c1	?	?	i	11%	.	.	.	.
Cc1noc(C)c1[S+](=O)([O-])NCCNC(=O)c1ccc(-c2cncnc2)cc1	0%	-1%	.	.	.	.	.	.
COCc1nc(-c2ccc(OC3CCN(C(=O)CCc4ccc(OC)cc4)C3)cc2)no1 (centres undefined)	?	?	i	14µM*	27µM*	27µM*	-4%	?
O=C(Nc1ccc(Cl)cc1)N1Cc2[nH]cnc2C[C@H]1c1nc(-c2ccccc2)no1	32µM*	79µM*	i	-22%[70.6 µM]	?	?	?	-26%[86.2 µM]
COCc1cc(N2CCc3onc(-c4cccc5ccccc45)c3C2)ncn1	?	35µM*	i	13µM*	22µM*	?	0%	24µM*
SMILES	NIH3T3 tox	HEK293 tox	Luciferase inh	hNpr1 antagonist	Npr1 antag conf	NPR2 antag	FLuc counter	GloSensor ctrl
C#CCN(C)C(=O)C[C@@H]1c2nc(NC(=O)CCCCC)sc2C[C@@H]2[C@](C)(CO)[C@H](O)CC[C@]21C	-6%	-12%	i	-4%	.	.	.	.
COc1ccccc1C(=O)N1CC(Oc2ccc(-c3nc(-c4ccccc4)no3)cc2)C1	?	?	i	11µM*	24µM*	24µM*	-25%	22µM*
COc1ccc(C(=O)N2CCCN(c3cc(-c4ccc(F)cc4)[nH]n3)CC2)c(C)c1	?	?	i	5.6µM*	11µM*	12µM*	0%	6.9µM*
COc1cccc([S+](=O)([O-])N2CCC3(CC(C)=NO3)C2)c1 (centres undefined)	-7%[138 µM]	i	i	0%[70.6 µM]	.	.	.	.
CN(Cc1cccnc1)Cc1nc(C2(O)CCN(Cc3ccc(C(F)(F)F)cc3)CC2)cs1	-46%	-58%	i	1µM*	0.86µM*	1.7µM*	0%	0.86µM*
COc1ccccc1-c1ncc(CNc2cc(C3CC(O)C3)ncn2)s1 (centres undefined)	-64%	32µM*	i	7.1µM*	8.6µM*	12µM*	-27%	6.9µM*
CN(C)c1cccc(-c2cnc3[nH]cc(CC(=O)N4CCOCC4)c3c2)c1	?	79µM*	i	32µM*	22µM*	28µM*	?	25µM*
COc1ccc(C(=O)N2CCCN(c3cc(-c4ccc(Cl)cc4)[nH]n3)CC2)c(C)c1	?	50µM*	i	3.5µM*	9.7µM*	11µM*	0%	9.7µM*
